Results as given in article PMC7862700, “An all-to-all approach to the identification of sequence-specific readers for epigenetic DNA modifications on cytosine”.

Key:
Test in all cases: DAPPL (digital affinity profiling via proximity ligation, sequencing); 10 mM Tris-HCl pH 7.5, 50 mM NaCl, 1 mM DTT, 4% glycerol, room temperature, 30 min; GST-TFs on glutathione beads, 16-mer random dsDNA library, 0.1% formaldehyde crosslink after washing; high values mean tight binding
FEV = target: T1, FEV (Homo sapiens, UniProt Q99581 1-238); conditions: protein: recombinant; tags: N-terminal GST; dsDNA, one strand shown
T1 sequence: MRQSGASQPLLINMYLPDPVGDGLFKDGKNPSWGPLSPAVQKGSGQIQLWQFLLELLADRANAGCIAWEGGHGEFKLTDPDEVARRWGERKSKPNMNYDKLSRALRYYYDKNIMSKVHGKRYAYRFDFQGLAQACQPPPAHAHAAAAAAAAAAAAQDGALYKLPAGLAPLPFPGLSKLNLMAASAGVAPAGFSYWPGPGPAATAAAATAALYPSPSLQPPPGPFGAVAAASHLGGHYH
Summary of the method: (§1)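 Beads coated with glutathione captured GST-fused human transcription factors that had been expressed in yeast, and the factors were then given DNA barcodes and pooled with a tag-only sample. The pools were incubated with 200 nmole of a random double-stranded 16-mer DNA library in Tris/NaCl/DTT/glycerol buffer for 30 min at room temperature, washed, crosslinked with 0.1% formaldehyde and proximity-ligated with BsaI/T4 ligase at 37 °C for 1 h. PCR amplification and Illumina NextSeq500 sequencing came last. Binding signal is each hexamer's read frequency for a factor divided by its frequency for the tag-only sample.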

ETV5 = ETV5 (Homo sapiens, UniProt P41161 1-510); conditions: protein: recombinant; tags: N-terminal GST; dsDNA, one strand shown
Sequence of ETV5 (P41161 whole entry): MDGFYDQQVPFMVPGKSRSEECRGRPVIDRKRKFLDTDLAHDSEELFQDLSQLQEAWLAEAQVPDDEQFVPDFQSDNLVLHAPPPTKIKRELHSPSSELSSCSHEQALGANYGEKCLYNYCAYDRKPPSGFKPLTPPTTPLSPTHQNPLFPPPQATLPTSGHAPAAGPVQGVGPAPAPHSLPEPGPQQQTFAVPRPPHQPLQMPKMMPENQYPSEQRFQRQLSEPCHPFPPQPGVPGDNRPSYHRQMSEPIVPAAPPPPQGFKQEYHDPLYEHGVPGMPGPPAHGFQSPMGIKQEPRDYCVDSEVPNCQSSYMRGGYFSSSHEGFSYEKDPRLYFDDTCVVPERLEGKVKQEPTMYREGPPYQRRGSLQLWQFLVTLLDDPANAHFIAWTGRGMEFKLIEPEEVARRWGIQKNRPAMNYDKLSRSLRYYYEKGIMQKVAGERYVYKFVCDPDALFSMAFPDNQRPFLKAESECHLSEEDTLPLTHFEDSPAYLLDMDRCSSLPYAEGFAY
Summary of the method: as §1

HSF1 = HSF1 (Homo sapiens, UniProt Q00613 1-529); conditions: protein: recombinant; tags: N-terminal GST; chain copies: 3; dsDNA, one strand shown
Sequence of HSF1 (Q00613 whole entry): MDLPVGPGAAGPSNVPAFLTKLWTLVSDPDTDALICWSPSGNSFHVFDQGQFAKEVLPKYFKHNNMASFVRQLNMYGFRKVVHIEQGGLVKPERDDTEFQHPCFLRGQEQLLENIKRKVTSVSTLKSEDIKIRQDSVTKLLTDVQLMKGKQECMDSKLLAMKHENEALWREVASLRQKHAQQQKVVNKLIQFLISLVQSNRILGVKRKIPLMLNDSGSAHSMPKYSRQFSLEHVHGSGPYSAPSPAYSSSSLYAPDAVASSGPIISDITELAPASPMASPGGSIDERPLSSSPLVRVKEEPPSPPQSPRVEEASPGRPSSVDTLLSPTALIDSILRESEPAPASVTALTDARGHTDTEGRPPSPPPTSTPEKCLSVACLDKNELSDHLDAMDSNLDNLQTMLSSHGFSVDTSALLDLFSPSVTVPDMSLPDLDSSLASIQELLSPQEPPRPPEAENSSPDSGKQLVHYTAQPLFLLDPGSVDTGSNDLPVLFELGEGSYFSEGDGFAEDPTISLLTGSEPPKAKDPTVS
Summary of the method: as §1

SPIC = target: T2, SPIC (Homo sapiens, UniProt Q8N5J4 1-248); conditions: protein: recombinant; tags: N-terminal GST; dsDNA, one strand shown
T2 sequence: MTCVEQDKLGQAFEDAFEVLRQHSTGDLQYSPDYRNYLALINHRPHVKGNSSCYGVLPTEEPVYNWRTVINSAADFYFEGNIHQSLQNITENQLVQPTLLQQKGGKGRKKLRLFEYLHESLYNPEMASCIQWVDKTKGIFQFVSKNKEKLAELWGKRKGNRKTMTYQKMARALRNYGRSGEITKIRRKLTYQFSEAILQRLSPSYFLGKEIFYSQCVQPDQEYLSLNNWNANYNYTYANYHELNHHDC
Summary of the method: as §1

ELF4 = ELF4 (Homo sapiens, UniProt Q99607 1-663); conditions: protein: recombinant; tags: N-terminal GST; dsDNA, one strand shown
Sequence of ELF4 (Q99607 whole entry): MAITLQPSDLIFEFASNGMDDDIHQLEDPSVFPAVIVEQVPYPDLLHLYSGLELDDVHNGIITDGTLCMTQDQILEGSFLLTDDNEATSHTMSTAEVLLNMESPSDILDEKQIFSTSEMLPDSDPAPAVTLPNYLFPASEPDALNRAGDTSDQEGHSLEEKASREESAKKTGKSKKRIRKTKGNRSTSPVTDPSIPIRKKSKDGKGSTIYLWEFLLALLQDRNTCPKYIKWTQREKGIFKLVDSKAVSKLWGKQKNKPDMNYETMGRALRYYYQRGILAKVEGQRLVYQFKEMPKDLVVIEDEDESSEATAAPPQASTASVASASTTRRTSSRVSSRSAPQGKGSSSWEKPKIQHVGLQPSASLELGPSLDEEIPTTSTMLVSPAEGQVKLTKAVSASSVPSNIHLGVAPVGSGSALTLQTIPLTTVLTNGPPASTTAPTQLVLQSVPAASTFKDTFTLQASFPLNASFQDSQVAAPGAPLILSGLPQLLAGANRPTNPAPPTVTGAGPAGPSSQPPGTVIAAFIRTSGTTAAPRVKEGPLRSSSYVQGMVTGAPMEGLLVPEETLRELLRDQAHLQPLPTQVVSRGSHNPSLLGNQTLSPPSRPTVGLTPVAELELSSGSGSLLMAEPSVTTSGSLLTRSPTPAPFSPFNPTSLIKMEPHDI
Summary of the method: as §1

ELK4 = target: T3, ELK4 (Homo sapiens, UniProt P28324-2 1-405); conditions: protein: recombinant; tags: N-terminal GST; dsDNA, one strand shown
T3 sequence: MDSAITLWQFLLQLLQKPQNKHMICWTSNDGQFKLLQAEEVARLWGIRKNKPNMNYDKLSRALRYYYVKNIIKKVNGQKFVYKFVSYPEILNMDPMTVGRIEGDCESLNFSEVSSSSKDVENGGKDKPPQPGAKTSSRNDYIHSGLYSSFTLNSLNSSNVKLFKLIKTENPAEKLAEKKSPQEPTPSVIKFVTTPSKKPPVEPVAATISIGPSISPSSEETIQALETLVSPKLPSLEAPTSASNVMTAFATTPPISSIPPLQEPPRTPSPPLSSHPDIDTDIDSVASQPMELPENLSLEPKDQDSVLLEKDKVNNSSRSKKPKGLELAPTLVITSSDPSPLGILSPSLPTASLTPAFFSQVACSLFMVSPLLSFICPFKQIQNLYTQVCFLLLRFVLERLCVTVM
Summary of the method: as §1

ETV2 = target: T4, ETV2 (Homo sapiens, UniProt O00321 1-342); conditions: protein: recombinant; tags: N-terminal GST; dsDNA, one strand shown
T4 sequence: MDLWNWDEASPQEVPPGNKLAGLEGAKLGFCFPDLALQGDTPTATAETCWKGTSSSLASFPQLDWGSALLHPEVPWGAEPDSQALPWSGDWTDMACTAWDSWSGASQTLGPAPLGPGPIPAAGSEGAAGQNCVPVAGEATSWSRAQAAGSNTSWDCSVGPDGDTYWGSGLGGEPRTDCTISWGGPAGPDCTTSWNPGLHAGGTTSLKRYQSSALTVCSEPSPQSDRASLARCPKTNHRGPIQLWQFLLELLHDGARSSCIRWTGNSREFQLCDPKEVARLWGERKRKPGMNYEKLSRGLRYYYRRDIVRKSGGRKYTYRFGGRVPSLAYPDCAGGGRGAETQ
Summary of the method: as §1

ELF3 = target: T5, ELF3 (Homo sapiens, UniProt P78545 1-371); conditions: protein: recombinant; tags: N-terminal GST; dsDNA, one strand shown
T5 sequence: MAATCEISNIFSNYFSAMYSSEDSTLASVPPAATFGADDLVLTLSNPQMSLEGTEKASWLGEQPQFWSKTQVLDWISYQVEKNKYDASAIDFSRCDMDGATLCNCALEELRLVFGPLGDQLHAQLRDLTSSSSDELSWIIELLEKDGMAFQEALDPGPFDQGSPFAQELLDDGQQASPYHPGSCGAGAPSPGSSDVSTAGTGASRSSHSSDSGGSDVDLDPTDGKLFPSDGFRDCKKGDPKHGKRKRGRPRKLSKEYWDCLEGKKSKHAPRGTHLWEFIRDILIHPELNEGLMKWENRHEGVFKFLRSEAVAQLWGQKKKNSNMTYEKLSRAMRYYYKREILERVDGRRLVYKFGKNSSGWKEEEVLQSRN
Summary of the method: as §1

CRX = CRX (Homo sapiens, UniProt O43186 1-299); conditions: protein: recombinant; tags: N-terminal GST; dsDNA, one strand shown
Sequence of CRX (O43186 whole entry): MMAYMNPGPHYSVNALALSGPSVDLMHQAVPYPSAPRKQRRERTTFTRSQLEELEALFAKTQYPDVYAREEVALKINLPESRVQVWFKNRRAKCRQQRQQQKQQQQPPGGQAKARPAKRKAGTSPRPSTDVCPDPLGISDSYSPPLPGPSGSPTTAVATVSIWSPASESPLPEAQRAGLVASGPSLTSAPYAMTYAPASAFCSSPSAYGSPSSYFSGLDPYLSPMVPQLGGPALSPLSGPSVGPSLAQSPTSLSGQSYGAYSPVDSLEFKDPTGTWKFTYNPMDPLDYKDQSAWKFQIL
Summary of the method: as §1

ETV1 = ETV1 (Homo sapiens, UniProt P50549 1-477); conditions: protein: recombinant; tags: N-terminal GST; dsDNA, one strand shown
Sequence of ETV1 (P50549 whole entry): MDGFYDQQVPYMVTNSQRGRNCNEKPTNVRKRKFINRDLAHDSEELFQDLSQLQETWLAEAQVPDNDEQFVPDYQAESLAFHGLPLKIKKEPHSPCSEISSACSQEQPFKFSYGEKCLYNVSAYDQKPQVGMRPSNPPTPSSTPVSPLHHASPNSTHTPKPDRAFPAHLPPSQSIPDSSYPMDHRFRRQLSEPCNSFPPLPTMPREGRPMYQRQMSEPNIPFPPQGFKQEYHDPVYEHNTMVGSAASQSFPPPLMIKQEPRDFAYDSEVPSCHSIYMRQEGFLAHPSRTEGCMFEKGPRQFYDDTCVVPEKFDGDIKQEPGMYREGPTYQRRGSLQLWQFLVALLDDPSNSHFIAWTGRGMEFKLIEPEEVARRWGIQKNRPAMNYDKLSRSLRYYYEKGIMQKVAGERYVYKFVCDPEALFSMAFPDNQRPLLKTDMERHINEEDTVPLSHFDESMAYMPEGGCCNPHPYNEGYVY
Summary of the method: as §1

ERF = target: T6, ERF (Homo sapiens, UniProt P50548 1-548); conditions: protein: recombinant; tags: N-terminal GST; dsDNA, one strand shown
T6 sequence: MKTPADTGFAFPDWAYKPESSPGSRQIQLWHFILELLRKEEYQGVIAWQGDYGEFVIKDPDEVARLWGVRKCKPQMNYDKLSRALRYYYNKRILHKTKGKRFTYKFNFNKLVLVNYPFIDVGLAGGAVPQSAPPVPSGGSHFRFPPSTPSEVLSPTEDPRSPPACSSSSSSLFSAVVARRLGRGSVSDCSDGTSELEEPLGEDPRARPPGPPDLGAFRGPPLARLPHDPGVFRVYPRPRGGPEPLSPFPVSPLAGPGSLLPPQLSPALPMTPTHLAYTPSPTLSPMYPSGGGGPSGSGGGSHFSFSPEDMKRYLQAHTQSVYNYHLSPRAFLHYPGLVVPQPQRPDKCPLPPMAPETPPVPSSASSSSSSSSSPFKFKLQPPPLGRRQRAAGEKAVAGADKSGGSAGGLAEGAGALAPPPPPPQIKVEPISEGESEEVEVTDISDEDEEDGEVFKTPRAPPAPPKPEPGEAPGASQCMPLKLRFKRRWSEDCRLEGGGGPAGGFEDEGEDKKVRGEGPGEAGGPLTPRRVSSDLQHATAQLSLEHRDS
Summary of the method: as §1

ETV3L = target: T7, ETV3L (Homo sapiens, UniProt Q6ZN32 1-361); conditions: protein: recombinant; tags: N-terminal GST; dsDNA, one strand shown
T7 sequence: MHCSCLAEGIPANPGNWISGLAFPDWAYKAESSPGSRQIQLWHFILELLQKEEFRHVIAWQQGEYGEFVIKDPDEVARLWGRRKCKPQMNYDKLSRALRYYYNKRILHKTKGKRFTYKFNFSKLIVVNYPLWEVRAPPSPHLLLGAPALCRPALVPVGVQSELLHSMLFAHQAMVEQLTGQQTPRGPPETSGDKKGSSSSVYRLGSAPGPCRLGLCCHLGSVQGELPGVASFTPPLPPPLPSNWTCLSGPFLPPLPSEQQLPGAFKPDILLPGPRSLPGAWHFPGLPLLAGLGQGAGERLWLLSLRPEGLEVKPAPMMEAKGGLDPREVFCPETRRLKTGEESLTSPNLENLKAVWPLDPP
Summary of the method: as §1

ETS2 = target: T8, ETS2 (Homo sapiens, UniProt P15036 1-469); conditions: protein: recombinant; tags: N-terminal GST; dsDNA, one strand shown
T8 sequence: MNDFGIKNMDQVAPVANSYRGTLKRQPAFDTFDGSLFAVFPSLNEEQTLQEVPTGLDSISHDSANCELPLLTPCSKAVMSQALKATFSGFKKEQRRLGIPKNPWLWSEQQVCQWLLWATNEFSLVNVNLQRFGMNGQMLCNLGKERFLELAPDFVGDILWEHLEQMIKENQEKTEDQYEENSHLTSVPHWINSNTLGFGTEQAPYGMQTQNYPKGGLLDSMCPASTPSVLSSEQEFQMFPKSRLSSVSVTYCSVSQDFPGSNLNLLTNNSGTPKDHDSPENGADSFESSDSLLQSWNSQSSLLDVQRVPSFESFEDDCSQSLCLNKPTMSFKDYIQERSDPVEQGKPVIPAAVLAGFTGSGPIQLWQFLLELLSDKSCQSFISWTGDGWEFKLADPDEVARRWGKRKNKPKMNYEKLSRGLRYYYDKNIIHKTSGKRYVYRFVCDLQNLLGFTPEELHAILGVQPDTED
Summary of the method: as §1

SPDEF = target: T9, SPDEF (Homo sapiens, UniProt O95238 1-335); conditions: protein: recombinant; tags: N-terminal GST; dsDNA, one strand shown
T9 sequence: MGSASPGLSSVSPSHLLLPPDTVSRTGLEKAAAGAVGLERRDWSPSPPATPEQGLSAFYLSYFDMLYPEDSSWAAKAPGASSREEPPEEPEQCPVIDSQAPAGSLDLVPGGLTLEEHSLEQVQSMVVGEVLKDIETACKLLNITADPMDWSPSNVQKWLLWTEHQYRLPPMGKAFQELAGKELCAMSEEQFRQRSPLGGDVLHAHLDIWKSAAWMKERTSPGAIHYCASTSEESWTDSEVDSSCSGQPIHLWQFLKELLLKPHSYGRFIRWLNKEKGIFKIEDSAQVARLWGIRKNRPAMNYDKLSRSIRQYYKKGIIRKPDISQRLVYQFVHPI
Summary of the method: as §1

ETV7 = target: T10, ETV7 (Homo sapiens, UniProt Q9Y603 1-341); conditions: protein: recombinant; tags: N-terminal GST; dsDNA, one strand shown
T10 sequence: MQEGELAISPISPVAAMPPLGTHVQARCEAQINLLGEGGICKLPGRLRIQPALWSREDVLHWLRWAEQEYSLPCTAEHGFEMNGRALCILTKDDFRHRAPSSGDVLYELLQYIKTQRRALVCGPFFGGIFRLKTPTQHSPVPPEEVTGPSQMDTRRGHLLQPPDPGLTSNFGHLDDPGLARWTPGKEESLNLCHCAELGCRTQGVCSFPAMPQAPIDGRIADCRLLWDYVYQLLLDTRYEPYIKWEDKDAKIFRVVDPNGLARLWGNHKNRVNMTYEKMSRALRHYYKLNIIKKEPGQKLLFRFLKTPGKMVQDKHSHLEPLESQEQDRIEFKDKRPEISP
Summary of the method: as §1

ELF5 = target: T11, ELF5 (Homo sapiens, UniProt Q9UKW6-2 1-255); conditions: protein: recombinant; tags: N-terminal GST; dsDNA, one strand shown
T11 sequence: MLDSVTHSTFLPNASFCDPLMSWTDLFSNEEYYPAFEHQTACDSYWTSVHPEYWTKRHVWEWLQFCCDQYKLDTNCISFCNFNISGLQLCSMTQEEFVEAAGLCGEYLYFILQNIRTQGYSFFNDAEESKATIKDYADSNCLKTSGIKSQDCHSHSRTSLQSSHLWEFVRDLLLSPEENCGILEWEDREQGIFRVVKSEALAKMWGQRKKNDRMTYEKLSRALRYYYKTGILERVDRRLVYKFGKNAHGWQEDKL
Summary of the method: as §1

ETV3 = target: T12, ETV3 (Homo sapiens, UniProt P41162-2 1-143); conditions: protein: recombinant; tags: N-terminal GST; dsDNA, one strand shown
T12 sequence: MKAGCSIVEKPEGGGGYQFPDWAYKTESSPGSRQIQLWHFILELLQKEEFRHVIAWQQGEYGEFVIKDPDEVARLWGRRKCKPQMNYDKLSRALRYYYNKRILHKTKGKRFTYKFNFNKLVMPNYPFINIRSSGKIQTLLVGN
Summary of the method: as §1

ETV6 = ETV6 (Homo sapiens, UniProt P41212 1-452); conditions: protein: recombinant; tags: N-terminal GST; dsDNA, one strand shown
Sequence of ETV6 (P41212 whole entry): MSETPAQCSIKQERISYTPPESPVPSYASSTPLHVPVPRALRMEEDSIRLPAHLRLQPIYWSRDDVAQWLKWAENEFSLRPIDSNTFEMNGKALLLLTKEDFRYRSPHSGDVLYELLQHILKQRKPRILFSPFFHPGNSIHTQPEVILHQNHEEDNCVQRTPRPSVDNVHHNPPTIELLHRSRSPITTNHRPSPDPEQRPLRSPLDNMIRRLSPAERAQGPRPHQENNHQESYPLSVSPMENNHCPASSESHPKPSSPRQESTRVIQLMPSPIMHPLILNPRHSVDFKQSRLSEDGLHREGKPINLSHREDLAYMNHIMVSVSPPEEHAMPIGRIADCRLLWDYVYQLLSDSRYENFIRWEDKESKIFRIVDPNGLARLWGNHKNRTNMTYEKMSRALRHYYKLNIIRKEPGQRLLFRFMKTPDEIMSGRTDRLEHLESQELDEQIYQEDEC
Summary of the method: as §1

## CTAAAA
FEV
  binding signal: 1.09 fold enrichment (6-mer frequency, TF over GST control)
ETV5
  binding signal: 1.16 fold enrichment (6-mer frequency, TF over GST control)
HSF1
  binding signal: 1.26 fold enrichment (6-mer frequency, TF over GST control)
SPIC
  binding signal: 1.25 fold enrichment (6-mer frequency, TF over GST control)
ELF4
  binding signal: 1.24 fold enrichment (6-mer frequency, TF over GST control)
ELK4
  binding signal: 1.21 fold enrichment (6-mer frequency, TF over GST control)
ETV2
  binding signal: 1.21 fold enrichment (6-mer frequency, TF over GST control)
ELF3
  binding signal: 1.12 fold enrichment (6-mer frequency, TF over GST control)
CRX
  binding signal: 1.4 fold enrichment (6-mer frequency, TF over GST control)
ETV1
  binding signal: 1.19 fold enrichment (6-mer frequency, TF over GST control)
ERF
  binding signal: 1.2 fold enrichment (6-mer frequency, TF over GST control)
ETV3L
  binding signal: 1.2 fold enrichment (6-mer frequency, TF over GST control)
ETS2
  binding signal: 1.21 fold enrichment (6-mer frequency, TF over GST control)
SPDEF
  binding signal: 1.19 fold enrichment (6-mer frequency, TF over GST control)
ETV7
  binding signal: 1.1 fold enrichment (6-mer frequency, TF over GST control)
ELF5
  binding signal: 1.11 fold enrichment (6-mer frequency, TF over GST control)
ETV3
  binding signal: 1.12 fold enrichment (6-mer frequency, TF over GST control)
ETV6
  binding signal: 1.15 fold enrichment (6-mer frequency, TF over GST control)
